Bioassay records: PubChem, National Center for Advancing Translational Sciences (NCATS)
An excerpt weighted towards active compounds, which were near 12% of everything screened.
BAZ2B inh: qHTS Assay for Inhibitors of BAZ2B | Bromodomain adjacent to zinc finger domain protein 2B (Homo sapiens), Q9UIF8 | AlphaScreen BAZ2B-H3K14Ac peptide displacement | Potency, µM (highest dose often 114 µM), actives largely listed as inhibitors | 360,000 tested, 4.4% active; also: nearly all actives have a fitted effect of over 60% in size
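BAZ2B (50 nM) with biotin-H3(5-23)K14Ac peptide (50 nM) in PBS pH 7.4, 0.01% Tween-20, preformed 30 min, then compound 30 min at room temperature; top concentration 110uM. AlphaScreen streptavidin donor/nickel chelate acceptor beads (10 ug/mL final), 20 min dark, signal read.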
HP1b chromo inh: HTS for Inhibitors of HP1-beta Chromodomain Interactions with Methylated Histone Tails | Chromobox protein homolog 1 (Homo sapiens), P83916 | AlphaScreen HP1-beta / biotin-H3K9me3 peptide binding | Potency, µM (highest dose often 114 µM), usual class: inhibitors | 390,000 tested, 0.56% active; also: nearly all actives have a fitted effect of over 70% in size
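Compound inhibition of the preformed complex between 50 nM HP1-beta and 50 nM biotinylated H3K9me3 peptide was read by AlphaScreen. Buffer was PBS pH 7.4 with 0.01% Tween-20. Incubations ran 30 min at room temperature, with 10 ug/mL donor/acceptor beads.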
G9a inh: qHTS Assay for Inhibitors of Histone Lysine Methyltransferase G9a. G9a H3K9 monomethylation, AlphaScreen, 2 h. Potency, µM (highest dose often 102 µM), usual class: inhibitors. 350,000 tested, 8.8% active. AID 504332, 2011; also: nearly all actives have a fitted effect of over 75% in size
Target sequence (Q96KQ7 913-1193 limits assumed): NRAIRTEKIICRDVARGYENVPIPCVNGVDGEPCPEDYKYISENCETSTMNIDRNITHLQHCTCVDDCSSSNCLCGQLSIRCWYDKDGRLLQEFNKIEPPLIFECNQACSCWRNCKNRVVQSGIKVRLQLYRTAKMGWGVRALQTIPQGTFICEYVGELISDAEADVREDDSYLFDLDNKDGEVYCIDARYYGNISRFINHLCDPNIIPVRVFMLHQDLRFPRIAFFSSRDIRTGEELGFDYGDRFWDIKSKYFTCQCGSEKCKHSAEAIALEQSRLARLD
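Methyltransferase reactions run at room temperature for 2 h (20 nM enzyme, 500 nM biotin-H3K9 peptide, 20 uM SAM) after a 15 min compound preincubation; product detected by AlphaScreen beads and anti-H3K9me1 antibody.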
PI5P4Ka inh: qHTS for Inhibitors of phosphatidylinositol 5-phosphate 4-kinase (PI5P4K) | 330,000 tested, 1.2% active | Phosphatidylinositol 5-phosphate 4-kinase type-2 alpha (Homo sapiens), P48426 | AID 652105, 2013 | PI5P4Kalpha enzyme, ADP-Glo luminescence, 60 min; hits give low values | max response, %; active = max response of -50% or lower; inconclusive = between -30% and -50%; inactive = -30% or higher; also: value at the top dose of about 77 µM
Target sequence (P48426 whole entry, looked up): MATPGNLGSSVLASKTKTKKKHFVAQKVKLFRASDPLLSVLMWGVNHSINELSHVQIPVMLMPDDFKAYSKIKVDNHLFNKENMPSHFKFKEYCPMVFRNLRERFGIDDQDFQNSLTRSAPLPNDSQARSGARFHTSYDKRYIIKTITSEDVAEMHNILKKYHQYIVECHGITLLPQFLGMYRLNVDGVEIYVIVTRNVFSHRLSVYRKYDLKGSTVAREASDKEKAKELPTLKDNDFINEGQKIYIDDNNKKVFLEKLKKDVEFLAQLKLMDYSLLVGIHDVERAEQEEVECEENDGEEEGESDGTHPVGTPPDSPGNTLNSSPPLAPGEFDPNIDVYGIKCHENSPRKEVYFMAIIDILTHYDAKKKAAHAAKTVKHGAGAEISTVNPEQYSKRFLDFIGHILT
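qHTS, 1536-well: enzyme/substrate mix, compound by pin tool, 5 microM ATP final; RT 60 min; ADP-Glo reagents 1 (45 min) then 2 (30 min); luminescence.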
JMJD2A Tudor inh: qHTS Assay for Inhibitors of JMJD2A-Tudor Domain. Lysine-specific demethylase 4A (Homo sapiens), O75164. Potency, µM (titrated, usually from 114 µM), usual class: inhibitors. AID 504339, 2011. 390,000 tested, 4.4% active. AlphaScreen JMJD2A-Tudor / H3K4me3 peptide binding; also: nearly all actives have a fitted effect of over 50% in size
PLK1 PBD block: qHTS for Inhibitors of PLK1-PDB (polo-like kinase 1 - polo-box domain): Primary Screen; Serine/threonine-protein kinase PLK1 (Homo sapiens), P53350; Plk1 PBD binding of FITC phosphopeptide, fluorescence polarization; Potency, µM, most hits filed as inhibitors; 360,000 tested, 2.8% active; AID 720504, 2013; also: series mostly up to about 57 µM; nearly all actives have a fitted effect of over 65% in size
Numbers stand for hits; n = inactive; u = inconclusive; x = no result shown; [ ] = another dose, or the depositor's remark. Unless noted, calls follow the shape of the dose curve; as a rule, active = well fitted curve in the direction sought with a large enough effect; inconclusive = small, poorly fitted or top-dose-only effect, or another doubt; inactive = no such curve, though single readings can be large; an effect the other way counts as inactive or inconclusive.

SMILES	BAZ2B inh	HP1b chromo inh	G9a inh	PI5P4Ka inh	JMJD2A Tudor inh	PLK1 PBD block
COc1ccc(NS(=O)(=O)c2ccc3oc(=S)[nH]c3c2)cc1	n	n	35µM	n	n[11.4 µM]	u
Cc1ccc(S(=O)(=O)N2[C@H](CC(=O)c3cccs3)OC[C@@H]2C(C)C)cc1	x	x	x	n	x	n
CCCCn1c(-c2ccco2)nc2ccccc2c1=O	n	n	50µM	n	n	n
O=C(NC(=S)Nc1cccc(NC(=S)NC(=O)c2ccccc2)c1)c1ccccc1	x	n	x	n	n	n
Cc1c(OCc2nn[nH]n2)ccc2c3c(c(=O)oc12)CCCC3	n	n	71µM	u	n	n
CC(C)N(Cc1ccccc1)C(=O)COC(=O)c1cc[n+]([O-])cc1	x	n	x	n	n	n
Cc1ccc(-c2noc(C3CCN(S(=O)(=O)c4ccc5c(c4)OCCO5)CC3)n2)o1	n	n	15.8µM	x	n	n
Cc1cc(C)cc(Nc2nc(-c3ccc(S(=O)(=O)N4CCCC4)cc3)cs2)c1	u	n	u	n	u	n
CCCc1cc(=O)oc2c(CNc3ccc(OCC)cc3)c(O)ccc12	u	n	39.8µM	n	u	n
O=C(OCC(=O)N1CCCCCC1)c1ccc(F)cc1F	n	n	u	n	n	n
CCCc1cc(-c2n[nH]c(=S)n2CC)cs1	n	n	u	n	3.55µM	u
Cn1c(N)c(C(=O)COC(=O)/C=C/c2cccc(Cl)c2)c(=O)n(C)c1=O	x	n	x	n	n	n
NC(=O)CSc1oc(-c2ccco2)nc1S(=O)(=O)c1ccc(Br)cc1	u	n	28.2µM	n	n	n
COC(=O)C1=C(C)N(CCCC(=O)O)C(=O)NC1c1ccc(Cl)cc1 (stereo not drawn)	x	n	x	-77	n	n
CCNC(=S)N/N=C/c1ccc(-c2ccccc2)o1	u	n	n	n	u	n
CN(C)S(=O)(=O)c1cccc(-c2nnc(SCc3cc(Cl)cc4c3OCOC4)n2N)c1	n	u	8.9µM	n	40µM	9.5µM
CCOc1cccc2sc(NC(=O)c3ccc(S(=O)(=O)N4CCCCC4)cc3)nc12	n	n	n	x	n	x
Fc1cccc(CN2CCC(Cc3ccccc3)CC2)c1	79µM	u	28µM	n	56µM	n
CC(=O)C1=C(C)NC(SCSc2ccccc2)=C(C#N)C1c1cccnc1 (stereo not drawn)	n	n	u	x	n	n
COc1ccc(-c2noc(C3CC(=O)N(c4ccc(C)c(F)c4)C3)n2)c(OC)c1 (stereo not drawn)	n	n	n	x	n	x
Cc1cccn2c(=O)c3cc(C(N)=S)c(=N)n(CCCN4CCOCC4)c3nc12	n	n	44.7µM	n	n	n
O=C(NC(=S)Nc1ccc2ncccc2c1)c1ccccc1	u	n	56µM	n	u	n
Oc1c(C=Nc2ccccc2)sc2ccccc12	n	n	n	n	n	n
CCOC(=O)c1c(-c2ccccc2)csc1NC(=O)c1ccc(S(=O)(=O)N2CC(C)OC(C)C2)cc1 (stereo not drawn)	n	n	n	x	n	n
O=C(COc1ccccc1)Nc1nnc(-c2ccc(Cl)s2)o1	u	n	n	n	89µM	n
SMILES	BAZ2B inh	HP1b chromo inh	G9a inh	PI5P4Ka inh	JMJD2A Tudor inh	PLK1 PBD block
Cc1csc(C(=O)O)c1NC(=O)c1c(Cl)cccc1Cl	n	n	n	n	n	n
N#CCCn1c(=O)c(-c2ccc(Cl)cc2)nc2cnc(OCc3ccccc3)nc21	x	x	n[12.7 µM]	x	x	x
COc1ccc(-n2c(SCC(=O)N3CCC(C)CC3)nc3c([nH]c4ccccc43)c2=O)cc1	n	n	n	x	n	x
CCN(CC)c1ccc(/C=C(/C#N)C(=O)NCc2ccccc2)o1	n	n	11µM	n	n	n
CCC(=O)N(Cc1cc(=O)[nH]c2ccccc12)c1ccccc1	n	n	x	u	u	n
O=C(C1CCCN(c2ncnc3c2nc2n3CCCCC2)C1)N1CCN(c2ccc(Cl)cc2)CC1 (stereo not drawn)	u	n	x	n	u	n
Cn1c(CN2CCCC2)nc2cc(NC(=O)c3cccs3)ccc21	u	n	14.1µM	n	n	n
O=C(O)[C@@H]1[C@@H]2C[C@H]3c4[nH]c5ccccc5c4CCN3C[C@@H]2CC[C@@H]1O	x	x	n[5.15 µM]	x	x	x
Cc1occc1C(=O)NNC(=S)Nc1cccc([N+](=O)[O-])c1	n	n	11µM	n	n	n
CC(C)CCNC(=O)c1ccc2c(c1)NC(=O)C(C(C)C)N2 (stereo not drawn)	n	n	n	x	n	x
CN(C)c1ccc(NC(=O)CSc2nc(C3CC3)nc3ccccc23)cc1	n	n	4.5µM	n	u	n
NCC(O)COCCC12CC3CC(CC(C3)C1)C2 (stereo not drawn)	n	n	n[12.7 µM]	n	n	n
O=C(CN(Cc1cccs1)C(=O)c1csnn1)NC1CCCC1	n	u	n	n	79µM	27µM
CCc1ccc(C(=O)/C=C/c2ccc([N+](=O)[O-])o2)cc1	u	u	32µM	n	u	6µM
COC(=O)c1ccc2c(=O)n(Cc3ccc(C(=O)NCCCN4CCOCC4)cc3)c(=S)[nH]c2c1	n	n	u	n	n	n
CCOc1ccccc1C(=O)NCC(=O)NCC(c1ccco1)N1CCCCC1 (stereo not drawn)	n	n	n[0.501 µM]	n	n	n
COc1cc(C(c2c(C)[nH][nH]c2=O)c2c(C)[nH][nH]c2=O)ccc1OC(=O)c1ccccc1F	u	n	n	x	u	x
O=C(Nc1ccc(S(=O)(=O)Nc2ncccn2)cc1)C1=COCCO1	n	n	32µM	n	n	n
COc1ccc(OC)c(NC(=O)c2c(NC(=O)CCC(=O)O)sc3c2CCCCC3)c1	n	n	45µM	n	u	n
CCOc1ccc(C(=O)NCC(=O)OCCCOC(=O)CNC(=O)c2ccc(OCC)cc2)cc1	n	n	n	n	n	n
CC1CC(C)(C)NC(=S)N1CC(=O)NCc1ccccc1Cl (stereo not drawn)	n	n	u	n	n	n
O=C1c2ccccc2C(=O)N1c1cncc2ccccc12	x	x	x	x	n	x
Cc1ccc(C)c(S(=O)(=O)c2cn(C)c3cc(N4CCCCC4C)c(F)cc3c2=O)c1 (stereo not drawn)	n	n	n	x	n	x
CCN(CC(=O)Nc1ccc(N2CCOCC2)cc1)C(=O)c1ccc(C#N)cc1	n	n	45µM	n	n	n
COC(=O)C1=CN(c2ccc(C(C)(C)C)cc2)C(N)=C(C#N)C1c1cccc([N+](=O)[O-])c1 (stereo not drawn)	x	x	x	n	x	n
CCOC(=O)C(=NC(C)C)NNc1cc(Cl)ccc1Cl	u	n	8.9µM	n	u	n
CSCC[C@@H](C(=O)NCc1cccs1)N1Cc2ccccc2C1=O	n	n	50.1µM	n	n	n
O=C(Nn1c(-c2ccncc2)nc2ccccc2c1=O)c1ccccc1Br	n	n	50µM	n	n	n
